Several values for one entry are separate records, joined by “and”; a condition that tells them apart may be missing. Equal values may be shown once. Inconclusive results are not listed. The source holds several records for some structures; these can differ, active in one and inactive in another. Activity calls are given as the source filed them. The calls were made as follows, unless noted: active = hit-call score of the fitted dose curve at least 0.9, where 1 is the maximum; inactive = score below 0.9.

For assay [1], the target named is Paired box protein Pax-6 (Homo sapiens) (UniProt P26367). In words: ATG_Pax6_CIS: Attagene CIS-FACTORIAL HepG2 Assay for human Paired Box 6 (PAX6) (AID 2282956). As to conditions: HepG2 CIS-FACTORIAL PAX6 reporter transcription, RNA readout; actives raise or lower the signal. In a few lines: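 Readout: reporter transcript fluorescence after RT-PCR and capillary electrophoresis. Cells: HepG2, transiently transfected with cis-regulated MRTUs. Exposure 24 h. Gain or loss of signal fitted bidirectionally relative to DMSO.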

The nature of assay [2]: ATG_PXRE_CIS: Attagene CIS-FACTORIAL HepG2 Assay for human Pregnane X Receptor Element (PXRE) (AID 2282957). Particulars: HepG2 Attagene CIS-FACTORIAL PXRE reporter, mRNA; actives raise or lower the signal. In a few lines:
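After a 24 h chemical incubation, total RNA from transfected HepG2 cells was reverse-transcribed and reporter cDNA amplified, FAM-labeled, HpaI-digested and sized by capillary electrophoresis. DMSO served as baseline for bidirectional curve fitting.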

The nature of assay [3]: ATG_PPRE_CIS: Attagene CIS-FACTORIAL HepG2 Assay for human Peroxisome Proliferator-activated Response Element (PPRE) (AID 2282958). Particulars: HepG2 PPRE cis-element reporter, Attagene transcription factor profiling; actives raise or lower the signal. In a few lines:
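Read-out: fluorescent reporter mRNA fragments resolved by capillary electrophoresis after RT-PCR. HepG2 cells carried transiently transfected PPRE-driven cis reporter constructs and were dosed for 24 h; gain or loss of signal fitted relative to DMSO.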

The nature of assay [4]: ATG_RORE_CIS: Attagene CIS-FACTORIAL HepG2 Assay for human RAR-related Orphan Receptor Element (RORE) (AID 2282959). Particulars: HepG2 Attagene cis-factorial RORE reporter, mRNA; actives raise or lower the signal. In a few lines: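 Readout: fluorescent reporter mRNA by RT-PCR plus capillary electrophoresis, 24 h after dosing transfected HepG2 cells. Endogenous transcription factor activity on a cis promoter element is measured. Gain or loss of signal fitted against DMSO.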

Assay [5] can be described thus: ATG_Sox_CIS: Attagene CIS-FACTORIAL HepG2 Assay for human SRY-box transcription factor (SOX) (AID 2282960). Particulars: HepG2 Attagene cis-factorial SOX reporter, mRNA; actives raise or lower the signal. In short, it runs like this: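 Read-out: fluorescent RT-PCR products of SOX1-linked reporter transcripts resolved by capillary electrophoresis, fitted bidirectionally against DMSO. Transiently transfected HepG2 cells, 24 h after chemical exposure, endogenous transcription factor activity.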

Assay [6] concerns the target Transcription factor Sp1 (Homo sapiens) (UniProt P08047). In words: ATG_Sp1_CIS: Attagene CIS-FACTORIAL HepG2 Assay for human Specificity Protein 1 (Sp1) (AID 2282961). As to conditions: HepG2 Sp1 cis-reporter transcription, actives raise or lower the signal. In short, it runs like this: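 Read-out: fluorescence of 6-FAM-labeled, HpaI-digested RT-PCR products separated by capillary electrophoresis. HepG2 cells carried transfected cis-element reporter units and were exposed to chemicals for 24 h; gain or loss of signal fitted relative to DMSO.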

The nature of assay [7]: ATG_SREBP_CIS: Attagene CIS-FACTORIAL HepG2 Assay for human Sterol Regulatory Element Binding (SREBP) (AID 2282962). As to conditions: HepG2 Attagene cis-factorial SREBP reporter, mRNA; actives raise or lower the signal. In a few lines: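 Readout: fluorescent reporter-transcript peaks resolved by capillary electrophoresis after RT-PCR. Cells were human HepG2 carrying transfected cis-promoter reporter constructs, dosed for 24 h. Gain or loss of signal was fitted against DMSO controls.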

The target of assay [8] is Signal transducer and activator of transcription 3 (Homo sapiens) (UniProt P40763). Put plainly: ATG_STAT3_CIS: Attagene CIS-FACTORIAL HepG2 Assay for human Signal Transducer and Activator of Transcription 3 (STAT3) (AID 2282963). Particulars: HepG2, Attagene cis-factorial STAT3 reporter transcription; actives raise or lower the signal. In short, it runs like this: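 Cis-factorial format: endogenous transcription factors in HepG2 drive transfected reporter units. After 24 h treatment, reporter RNA was reverse-transcribed, amplified, FAM-labelled and HpaI-digested before CE analysis; activity scored in both directions against DMSO.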

The nature of assay [9]: ATG_TA_CIS: Attagene CIS-FACTORIAL HepG2 Assay for human TA Basal Promoter (AID 2282964). Particulars: HepG2 Attagene CIS-factorial TA basal promoter reporter; actives raise or lower the signal. In short, it runs like this: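 Steps: transfect HepG2 with MRTUs; dose 24 h; isolate RNA, DNase-treat, reverse-transcribe; PCR and FAM-label reporter cDNA; digest with HpaI 2h at 37 C; run capillary electrophoresis. Activity fitted both directions against DMSO.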

The nature of assay [10]: ATG_TCF_b_cat_CIS: Attagene CIS-FACTORIAL HepG2 Assay for human T-Cell-Factor with beta-catenin (TCF/b-cat) (AID 2282965). As to conditions: HepG2 TCF/beta-catenin cis-reporter transcription, actives raise or lower the signal. In short, it runs like this: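 Measured: reporter mRNA in HepG2 transiently transfected with cis-promoter reporter units, 24 h after chemical addition. Fitting was bidirectional, DMSO as negative control.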

Assay [11] can be described thus: ATG_TAL_CIS: Attagene CIS-FACTORIAL HepG2 Assay for human TAL Basal Promoter (AID 2282966).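 Also: background control endpoint measuring basal TAL promoter reporter mRNA not a specific factor.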 Particulars: HepG2 Attagene cis-factorial TAL promoter reporter; actives raise or lower the signal. In short, it runs like this: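 Basal-promoter background-control endpoint from a multiplexed HepG2 reporter panel. Cells were exposed 24 h, then reporter mRNA was read by RT-PCR/CE fluorescence and fitted in both directions relative to DMSO.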

Assay [12] can be described thus: ATG_TGFb_CIS: Attagene CIS-FACTORIAL HepG2 Assay for human Transforming Growth Factor (TGF) (AID 2282967). Particulars: HepG2 Attagene CIS TGFb reporter, mRNA transcription; actives raise or lower the signal. In short, it runs like this: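 Cells were dosed for 24 hours, after which total RNA was reverse-transcribed and reporter sequences amplified, labeled and sized by capillary electrophoresis. Activity was fitted in both directions against DMSO.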

Assay [13] can be described thus: ATG_VDRE_CIS: Attagene CIS-FACTORIAL HepG2 Assay for human Vitamin D Receptor Element (VDRE) (AID 2282968). As to conditions: HepG2 VDRE cis-reporter transcription, actives raise or lower the signal. In a few lines:
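Measures endogenous factor activity through cis-element-driven reporter transcripts in transiently transfected HepG2. Cells are treated 24 h; reporter mRNA is quantified by RT-PCR and capillary electrophoresis; fitting is bidirectional.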

Assay [14] has as its target Estrogen receptor (Homo sapiens) (UniProt P03372). In words: ATG_ERa_TRANS: Attagene TRANS-FACTORIAL HepG2 Assay for human Estrogen Receptor alpha (ERa) (AID 2282970; active = hit-call score of the fitted dose curve at least 0.9, where 1 is the maximum). Particulars: HepG2 Attagene TRANS ERa GAL4 reporter, mRNA. In short, it runs like this: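 Gal4-fusion ERa transactivation, measured as reporter transcript level in transiently transfected HepG2 cells. Exposure 24 h; RT-PCR plus capillary electrophoresis with fluorescence detection.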

In assay [15] the target is X-box-binding protein 1 (Homo sapiens) (UniProt P17861). In words: ATG_Xbp1_CIS: Attagene CIS-FACTORIAL HepG2 Assay for human X-box Binding Protein 1 (XBP1) (AID 2282972). As to conditions: HepG2 XBP1 cis-element reporter, Attagene multiplex; actives raise or lower the signal. In short, it runs like this: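 Read-out: fluorescent reporter mRNA fragments resolved by capillary electrophoresis after RT-PCR. Human HepG2 liver cells carried transfected cis-promoter reporter units and were exposed to chemicals for 24 hours. Gain or loss of signal fitted relative to DMSO baseline.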

Assay [16] in a line: ATG_M_19_TRANS: Attagene TRANS-FACTORIAL HepG2 Assay for M19 Transcription Factor (Internal Marker) (AID 2282974; active = hit-call score of the fitted dose curve at least 0.9, where 1 is the maximum). As to conditions: HepG2 Attagene TRANS-FACTORIAL M19 internal marker reporter. In a few lines: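 24 h chemical exposure of transiently transfected HepG2 (MRTU library). RNA → oligo(dT) RT → PCR → 6-FAM labelling → HpaI cut → CE fluorescence. Positive-direction fit vs DMSO baseline; background internal-marker readout.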

A short description of assay [17]: ATG_GAL4_TRANS: Attagene TRANS-FACTORIAL HepG2 Assay for GAL4 (Internal Marker) (AID 2282976; active = hit-call score of the fitted dose curve at least 0.9, where 1 is the maximum). Particulars: HepG2 Attagene TRANS GAL4 internal marker reporter. In a few lines:
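Background-control readout: GAL4-UAS reporter transcript in transiently transfected HepG2 cells after 24 h compound exposure. Measured by RT-PCR, 6-FAM primer extension, HpaI digest and capillary electrophoresis; gain-of-signal fit versus DMSO.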

The target in assay [18] is Nuclear receptor subfamily 1 group I member 3 (Homo sapiens) (UniProt Q14994). Put plainly: ATG_CAR_TRANS: Attagene TRANS-FACTORIAL HepG2 Assay for human Constitutive Androstane Receptor (CAR) (AID 2282969; active = hit-call score of the fitted dose curve at least 0.9, where 1 is the maximum;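 also: activators raise reporter mRNA above DMSO so AC50 marks induction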). As to conditions: HepG2 Attagene TRANS-FACTORIAL CAR reporter. In a few lines:
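Signal is reporter mRNA induction relative to DMSO, measured 24 h after dosing by RT-PCR with fluorescent primer extension and capillary electrophoresis. Human HepG2 liver cells carried transiently transfected chimeric NR-Gal4/GAL4-UAS reporter constructs.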

Assay [19] concerns the target Estrogen-related receptor gamma (Homo sapiens) (UniProt P62508). Put plainly: ATG_ERRg_TRANS: Attagene TRANS-FACTORIAL HepG2 Assay for human Estrogen-Related Receptor gamma (ERRg) (AID 2282977; active = hit-call score of the fitted dose curve at least 0.9, where 1 is the maximum;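 also: hits increase reporter signal over DMSO so potencies reflect activators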). As to conditions: HepG2 Attagene TRANS reporter, ERRg transactivation. In a few lines: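 Readout: fluorescent reporter-mRNA fragments resolved by capillary electrophoresis after RT-PCR and HpaI cut. Cells: transiently transfected HepG2 carrying GAL4-UAS reporters driven by exogenous NR-Gal4 chimeras, dosed 24 h. Activity fitted upward relative to DMSO baseline.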

Assay [20] has as its target Steroid hormone receptor ERR1 (Homo sapiens) (UniProt P11474). In words: ATG_ERRa_TRANS: Attagene TRANS-FACTORIAL HepG2 Assay for human Estrogen-Related Receptor alpha (ERRa) (AID 2282971; active = hit-call score of the fitted dose curve at least 0.9, where 1 is the maximum). Particulars: HepG2 Attagene TRANS reporter, ERRa transactivation. In a few lines: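 HepG2 cells transiently transfected with GAL4-UAS reporter units and chimeric NR-Gal4 constructs; after 24 hour compound incubation, reporter mRNA quantified by RT-PCR, fluorescent labelling and capillary electrophoresis, gain of signal versus DMSO.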

Sequence of Transcription factor Sp1 (Homo sapiens) (P08047 whole entry, looked up): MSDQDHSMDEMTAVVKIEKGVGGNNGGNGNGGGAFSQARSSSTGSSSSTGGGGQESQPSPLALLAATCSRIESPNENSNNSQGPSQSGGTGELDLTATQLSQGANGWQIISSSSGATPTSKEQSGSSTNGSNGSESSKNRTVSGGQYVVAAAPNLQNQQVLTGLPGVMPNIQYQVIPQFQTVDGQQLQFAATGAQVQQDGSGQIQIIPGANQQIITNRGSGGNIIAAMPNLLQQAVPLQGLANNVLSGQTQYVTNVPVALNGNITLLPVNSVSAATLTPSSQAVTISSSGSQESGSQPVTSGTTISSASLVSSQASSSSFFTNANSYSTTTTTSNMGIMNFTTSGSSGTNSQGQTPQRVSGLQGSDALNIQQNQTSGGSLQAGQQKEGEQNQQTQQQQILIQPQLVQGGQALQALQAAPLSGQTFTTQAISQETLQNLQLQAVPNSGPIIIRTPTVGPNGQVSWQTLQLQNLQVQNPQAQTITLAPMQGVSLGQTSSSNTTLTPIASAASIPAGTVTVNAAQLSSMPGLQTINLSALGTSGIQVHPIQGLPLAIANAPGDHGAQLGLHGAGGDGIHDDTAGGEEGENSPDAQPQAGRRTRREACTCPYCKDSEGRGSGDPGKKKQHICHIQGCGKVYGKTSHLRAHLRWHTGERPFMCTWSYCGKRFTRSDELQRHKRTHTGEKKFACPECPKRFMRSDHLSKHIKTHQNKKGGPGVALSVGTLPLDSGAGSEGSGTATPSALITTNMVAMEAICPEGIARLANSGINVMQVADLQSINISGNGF
Sequence of Estrogen receptor (Homo sapiens) (P03372 whole entry, looked up, the tested form may be a part): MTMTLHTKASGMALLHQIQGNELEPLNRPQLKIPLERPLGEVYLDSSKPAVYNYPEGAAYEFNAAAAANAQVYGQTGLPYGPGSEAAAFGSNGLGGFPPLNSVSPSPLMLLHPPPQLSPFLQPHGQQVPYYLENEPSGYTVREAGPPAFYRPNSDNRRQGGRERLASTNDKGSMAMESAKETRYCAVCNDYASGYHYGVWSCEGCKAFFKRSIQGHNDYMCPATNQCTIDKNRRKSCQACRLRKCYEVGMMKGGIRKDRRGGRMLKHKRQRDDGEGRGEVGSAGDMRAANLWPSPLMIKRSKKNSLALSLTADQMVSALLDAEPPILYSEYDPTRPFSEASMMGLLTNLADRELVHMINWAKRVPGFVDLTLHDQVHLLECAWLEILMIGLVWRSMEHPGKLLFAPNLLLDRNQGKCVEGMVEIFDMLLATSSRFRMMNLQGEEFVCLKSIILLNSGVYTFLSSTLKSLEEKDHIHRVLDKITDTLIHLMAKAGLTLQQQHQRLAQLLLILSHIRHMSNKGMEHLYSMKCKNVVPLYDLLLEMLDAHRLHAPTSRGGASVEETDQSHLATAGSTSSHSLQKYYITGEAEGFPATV
Sequence of Paired box protein Pax-6 (Homo sapiens) (P26367 whole entry, looked up): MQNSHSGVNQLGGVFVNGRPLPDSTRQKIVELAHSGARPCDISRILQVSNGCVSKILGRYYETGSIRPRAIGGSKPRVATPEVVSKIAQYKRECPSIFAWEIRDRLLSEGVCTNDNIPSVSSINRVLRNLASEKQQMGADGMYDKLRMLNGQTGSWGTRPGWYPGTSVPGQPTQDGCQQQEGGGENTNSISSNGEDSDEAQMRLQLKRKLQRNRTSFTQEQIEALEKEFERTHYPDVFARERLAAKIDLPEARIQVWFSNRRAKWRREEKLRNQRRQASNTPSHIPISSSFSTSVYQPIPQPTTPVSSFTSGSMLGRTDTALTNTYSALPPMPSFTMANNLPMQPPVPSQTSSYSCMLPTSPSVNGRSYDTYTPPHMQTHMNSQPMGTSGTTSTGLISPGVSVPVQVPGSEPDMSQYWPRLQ
Sequence of Signal transducer and activator of transcription 3 (Homo sapiens) (P40763 whole entry, looked up): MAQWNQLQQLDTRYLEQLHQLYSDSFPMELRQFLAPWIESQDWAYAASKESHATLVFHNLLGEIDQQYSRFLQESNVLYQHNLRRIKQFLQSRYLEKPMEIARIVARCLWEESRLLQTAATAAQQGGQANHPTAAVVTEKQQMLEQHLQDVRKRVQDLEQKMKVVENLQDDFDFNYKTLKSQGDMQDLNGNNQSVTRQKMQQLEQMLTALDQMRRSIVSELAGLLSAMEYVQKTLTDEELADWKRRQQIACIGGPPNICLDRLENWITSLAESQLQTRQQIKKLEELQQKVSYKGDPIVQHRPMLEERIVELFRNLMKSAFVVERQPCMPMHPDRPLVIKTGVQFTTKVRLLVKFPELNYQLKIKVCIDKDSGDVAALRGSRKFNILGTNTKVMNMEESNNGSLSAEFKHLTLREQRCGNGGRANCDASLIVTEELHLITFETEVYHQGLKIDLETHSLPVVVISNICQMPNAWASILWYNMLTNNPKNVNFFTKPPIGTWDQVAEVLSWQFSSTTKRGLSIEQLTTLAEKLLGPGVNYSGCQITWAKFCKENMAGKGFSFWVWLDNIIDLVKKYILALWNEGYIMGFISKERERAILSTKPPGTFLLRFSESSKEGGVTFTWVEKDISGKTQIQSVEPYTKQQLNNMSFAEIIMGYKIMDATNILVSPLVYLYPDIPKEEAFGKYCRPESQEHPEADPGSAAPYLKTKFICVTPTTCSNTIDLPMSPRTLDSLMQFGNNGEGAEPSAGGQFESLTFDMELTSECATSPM
Sequence of X-box-binding protein 1 (Homo sapiens) (P17861 whole entry, looked up, the tested form may be a part): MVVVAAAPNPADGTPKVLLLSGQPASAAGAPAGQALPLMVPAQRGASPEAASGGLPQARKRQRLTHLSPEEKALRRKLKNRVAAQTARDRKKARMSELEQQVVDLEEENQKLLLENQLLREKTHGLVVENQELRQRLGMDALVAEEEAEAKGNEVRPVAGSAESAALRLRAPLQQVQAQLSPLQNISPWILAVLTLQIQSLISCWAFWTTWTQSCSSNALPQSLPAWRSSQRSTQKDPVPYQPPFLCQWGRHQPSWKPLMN
Sequence of Steroid hormone receptor ERR1 (Homo sapiens) (P11474 whole entry, looked up, the tested form may be a part): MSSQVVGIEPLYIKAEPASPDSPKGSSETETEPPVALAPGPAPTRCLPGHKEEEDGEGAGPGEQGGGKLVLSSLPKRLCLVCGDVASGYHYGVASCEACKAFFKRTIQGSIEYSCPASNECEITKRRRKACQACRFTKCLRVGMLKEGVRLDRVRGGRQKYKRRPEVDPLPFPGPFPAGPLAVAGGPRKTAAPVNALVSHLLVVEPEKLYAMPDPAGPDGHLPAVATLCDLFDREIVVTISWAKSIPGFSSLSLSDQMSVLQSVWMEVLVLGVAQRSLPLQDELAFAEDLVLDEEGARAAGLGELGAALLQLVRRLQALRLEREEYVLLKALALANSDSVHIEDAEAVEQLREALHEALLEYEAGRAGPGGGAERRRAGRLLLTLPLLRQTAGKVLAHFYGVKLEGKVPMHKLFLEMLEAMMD
Sequence of Nuclear receptor subfamily 1 group I member 3 (Homo sapiens) (Q14994 whole entry, looked up, the tested form may be a part): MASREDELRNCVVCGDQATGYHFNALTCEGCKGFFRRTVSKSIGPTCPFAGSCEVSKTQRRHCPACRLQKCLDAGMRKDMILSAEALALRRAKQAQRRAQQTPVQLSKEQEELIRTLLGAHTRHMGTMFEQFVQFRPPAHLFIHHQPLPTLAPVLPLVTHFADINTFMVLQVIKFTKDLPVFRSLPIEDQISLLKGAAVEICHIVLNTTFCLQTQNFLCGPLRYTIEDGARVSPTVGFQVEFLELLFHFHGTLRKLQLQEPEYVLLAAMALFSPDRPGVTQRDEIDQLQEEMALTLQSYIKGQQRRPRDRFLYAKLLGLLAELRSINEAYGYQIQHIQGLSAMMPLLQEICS
Sequence of Estrogen-related receptor gamma (Homo sapiens) (P62508 whole entry, looked up, the tested form may be a part): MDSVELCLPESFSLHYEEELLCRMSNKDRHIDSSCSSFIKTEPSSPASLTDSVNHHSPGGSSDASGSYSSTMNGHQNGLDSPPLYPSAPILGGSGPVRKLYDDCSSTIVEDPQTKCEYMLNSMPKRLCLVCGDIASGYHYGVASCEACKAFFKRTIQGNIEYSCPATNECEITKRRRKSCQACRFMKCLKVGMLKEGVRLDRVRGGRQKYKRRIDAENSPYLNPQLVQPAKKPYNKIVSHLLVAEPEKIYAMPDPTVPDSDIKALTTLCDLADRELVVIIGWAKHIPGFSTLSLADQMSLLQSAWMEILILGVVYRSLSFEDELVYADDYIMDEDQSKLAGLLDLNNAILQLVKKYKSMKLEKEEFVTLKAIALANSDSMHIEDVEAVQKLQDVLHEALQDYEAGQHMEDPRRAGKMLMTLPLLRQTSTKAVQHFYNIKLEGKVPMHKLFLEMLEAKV

On to `CCCCCCCCCCCO`, for which the outcome in assay [1], in assay [2], in assay [3], in assay [4], in assay [5] and in assay [6] was inactive. The molecule was classed as inactive in assay [7], in [8], in assay [9], in [10], in assay [11] and in assay [12]. Moreover, the call in assay [13], in assay [14], in [15] and in [17] was inactive. Besides, in assay [16], the AC50 is 158 µM (active).
With `CCCCCCCCCCCCO`, the molecule was classed as inactive in assay [1], in assay [2], in [3], in assay [4], in assay [5] and in [6]. For the same molecule, the molecule was classed as inactive in [7], in assay [8], in assay [9], in assay [10], in assay [11] and in [12]. Besides, the call in assay [13], in assay [18], in assay [14], in [15] and in assay [16] was inactive.
Turning to `Clc1cc(Cl)c2c(c1)N=C1CCCCCN1C2`, the outcome in assay [1], in assay [3], in [4], in assay [5], in assay [6] and in [7] was inactive. The outcome in [8], in assay [9], in assay [11], in [12], in assay [13] and in assay [18] was inactive. The call in assay [14], in assay [15] and in [19] was inactive. The AC50 in assay [2] was 13.2 µM (active); in assay [10] it was 83.4 µM (active).
As for `CC(O)CC(C)(C)O` (configuration not stated), the molecule was classed as inactive in assay [1], in assay [2], in assay [4], in assay [5], in [6] and in assay [7]. For the same molecule, the result in [8], in [9], in assay [10], in assay [11], in assay [12] and in assay [13] was inactive. The result in [15], in assay [16] and in assay [17] was inactive. Also, the AC50 in assay [2] is 37.5 µM (active); in assay [15], 0.0122 µM (active).
With `CCCCCCCCCC(=O)O`, the result in [1], in assay [2], in assay [4], in [5], in assay [6] and in assay [7] was inactive. For the same molecule, the result in assay [8], in assay [9], in assay [10], in assay [11], in [12] and in assay [13] was inactive. In addition, the result in [20], in assay [15], in assay [16] and in assay [17] was inactive. Also, the AC50 in [2] is 27.4 µM (active); in [7], 104 µM (active).
For `CCCCOC(=O)c1ccc(O)cc1`, the AC50 in [1] was 81.5 µM (active); in assay [2], 27 µM (active) and 24.1 µM (active); in [3] it was 63.3 µM (active) and 65.9 µM (active) and 24.9 µM (active); in assay [4] it was 65 µM (active); in [5], 100 µM (active); in assay [7] it was 19.8 µM (active). Besides, the half-maximal activity concentration (AC50) in assay [9] is 79 µM (active); in [10], 100 µM (active); in assay [13], 72.4 µM (active) and 51.8 µM (active); in assay [15] it was 107 µM (active). Further, the molecule was called inactive in assay [1], in [2], in assay [3], in [4], in assay [5] and in [6]. Besides, the molecule was called inactive in assay [7], in assay [8], in [9], in assay [10], in assay [11] and in [12]. The outcome in assay [13], in assay [15], in assay [16] and in assay [17] was inactive.

The AC50 is the concentration at which the activity in the assay is half-maximal.

The values above are taken from PubChem BioAssay (EPA / NIEHS).
